# Measured values from PubChem BioAssay (NCATS).
# Records with an inconclusive call do not appear. A call without a number means that no potency is given here. Calls of active or inactive are those of the source. The call rests on the fitted dose curve; in most records, active means well fitted inhibition curve with a large enough effect; inconclusive means small, poorly fitted or top-dose-only effect; inactive means flat fitted curve, though single readings scatter.
# Columns and labels:
# Test in all cases: qHTS profiling for inhibitors of Plasmodium falciparum proliferation (AID 504749); further: nearly all actives have a fitted effect of over 60% in size
# Details in all cases: P. falciparum in erythrocytes, SYBR Green DNA, 72 h; series mostly up to 28.7 µM
# CP260 = system: CP260
# Procedure, shortened: (§1)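 P. falciparum-infected erythrocytes (0.3% parasitemia, 2.5% hematocrit) incubated with compound 72 h at 37 C, 5% CO2. Parasite DNA detected by SYBR Green after lysis, overnight at room temperature; normalised to 0.29 uM artemisinin and DMSO.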
# CP262 = system: CP262
# Procedure, shortened: as §1
# CP265 = system: CP265
# Procedure, shortened: as §1
# CP266 = system: CP266
# Procedure, shortened: as §1
# CP268 = system: CP268
# Procedure, shortened: as §1
# CP269 = system: CP269
# Procedure, shortened: as §1
# CP286 = system: CP286
# Procedure, shortened: as §1
# CP291 = system: CP291
# Procedure, shortened: as §1
# CP297 = system: CP297
# Procedure, shortened: as §1
# CP305 = system: CP305
# Procedure, shortened: as §1
# Potency means the concentration at half of the fitted maximal effect.
SMILES,Potency (CP260),Potency (CP262),Potency (CP265),Potency (CP266),Potency (CP268),Potency (CP269),Potency (CP286),Potency (CP291),Potency (CP297),Potency (CP305)
CCCCCCCCCCCCCCCCCCCCCC(=O)Nc1ccn([C@@H]2O[C@H](CO)[C@@H](O)[C@@H]2O)c(=O)n1,inactive,inactive,inactive,inactive,inactive,inactive,inactive,inactive,inactive,inactive
O=S(=O)(O)CCCS(=O)(=O)O,inactive,inactive,inactive,inactive,inactive,inactive,inactive,inactive,inactive,inactive
O=C(/C=C/c1cccc(F)c1)NC1CC1,inactive,inactive,inactive,inactive,inactive,inactive,inactive,inactive,inactive,inactive
COc1ccc(/C=N/NC(=O)c2ccncc2)c(C(=O)O)c1OC,inactive,inactive,inactive,inactive,inactive,inactive,inactive,inactive,inactive,inactive
O=C(O)/C=C/c1ccccc1,inactive,inactive,inactive,inactive,inactive,inactive,inactive,inactive,inactive,inactive
Cc1ccccn1,inactive,inactive,inactive,inactive,inactive,inactive,inactive,inactive,inactive,inactive
CC/C=C\C/C=C\C/C=C\CCCCCCCC(=O)O,inactive,inactive,inactive,inactive,inactive,inactive,inactive,inactive,inactive,inactive
O=C(NCCNCC(O)COc1ccc(O)cc1)N1CCOCC1 (stereo not given),inactive,inactive,inactive,inactive,inactive,inactive,inactive,inactive,inactive,inactive
Cc1ncc(C[n+]2csc(CCOP(=O)(O)OP(=O)(O)O)c2C)c(N)n1,inactive,inactive,inactive,inactive,inactive,inactive,inactive,inactive,inactive,inactive
COc1ccc(-c2noc(CC(=O)O)c2-c2ccc(OC)cc2)cc1,inactive,inactive,inactive,inactive,inactive,inactive,inactive,inactive,inactive,inactive
c1ccc2ccccc2c1,inactive,inactive,inactive,inactive,inactive,inactive,inactive,inactive,inactive,inactive
NCC(O)CC(=O)O (stereo not given),inactive,inactive,inactive,inactive,inactive,inactive,inactive,inactive,inactive,inactive
OCC1(CO)COC(C(Cl)(Cl)Cl)OC1,inactive,inactive,inactive,inactive,inactive,inactive,inactive,inactive,inactive,inactive
O=C(O)c1ccc(OCCn2ccnc2)cc1,inactive,inactive,inactive,inactive,inactive,inactive,inactive,inactive,inactive,inactive
Nc1ncnc2c1ncn2CCOCP(=O)(O)O,inactive,inactive,inactive,inactive,inactive,inactive,inactive,inactive,inactive,inactive
CN1c2c(nc(N)[nH]c2=O)NCC1CNc1ccc(C(=O)NC(CCC(=O)O)C(=O)O)cc1 (stereo not given),inactive,inactive,inactive,inactive,inactive,inactive,inactive,inactive,inactive,inactive
CC(=O)N[C@@H]1C(O[C@H]2O[C@H](C(=O)O)C(O)[C@H](O)[C@H]2O)[C@H](O)[C@@H](CO)O[C@H]1O[C@@H]1C(C(=O)O)O[C@@H](O[C@H]2[C@H](O)[C@@H](CO)OC(O)[C@@H]2NC(C)=O)[C@H](O)[C@H]1O (stereo not given in full),inactive,inactive,inactive,inactive,inactive,inactive,inactive,inactive,inactive,inactive
C#C[C@]1(O)CC[C@@H]2[C@H]3CCC4=CC(=O)CC[C@H]4[C@H]3C(=C)C[C@@]21CC,inactive,inactive,inactive,301 nM (active),426 nM (active),536 nM (active),inactive,426 nM (active),536 nM (active),426 nM (active)
CCCOC(=O)c1ccccc1O,inactive,inactive,inactive,inactive,inactive,inactive,inactive,inactive,inactive,inactive
CN(C)CCOc1ccc(/C(=C(/CCCl)c2ccccc2)c2ccccc2)cc1,inactive,inactive,inactive,inactive,inactive,inactive,inactive,inactive,inactive,inactive
OC[C@H]1O[C@@H]2O[C@H]3[C@H](O)[C@@H](O)[C@@H](O[C@H]4[C@H](O)[C@@H](O)[C@@H](O[C@H]5[C@H](O)[C@@H](O)[C@@H](O[C@H]6[C@H](O)[C@@H](O)[C@@H](O[C@H]7[C@H](O)[C@@H](O)[C@@H](O[C@H]1[C@H](O)[C@H]2O)O[C@@H]7CO)O[C@@H]6CO)O[C@@H]5CO)O[C@@H]4CO)O[C@@H]3CO,inactive,inactive,inactive,inactive,inactive,inactive,inactive,inactive,inactive,inactive
CNC(=O)C[C@@H](N)C(=O)N[C@@H](C(=O)N[C@@H]1C(=O)N2[C@@H]1SC(C)(C)[C@@H]2C(=O)O)c1ccc(O)cc1,inactive,inactive,inactive,inactive,inactive,inactive,inactive,inactive,inactive,inactive
CCC(Cc1c(I)cc(I)c(O)c1I)C(=O)O (stereo not given),inactive,inactive,inactive,inactive,inactive,inactive,inactive,inactive,inactive,inactive

SMILES,Potency (CP260),Potency (CP262),Potency (CP265),Potency (CP266),Potency (CP268),Potency (CP269),Potency (CP286),Potency (CP291),Potency (CP297),Potency (CP305)
S=C1SCN(Cc2ccccc2)CN1Cc1ccccc1,inactive,inactive,inactive,inactive,inactive,inactive,inactive,inactive,inactive,inactive
CCCCCCCCCCCCOCCCN,inactive,inactive,inactive,inactive,inactive,inactive,inactive,inactive,inactive,inactive
CC(=O)Oc1cccc(C(=O)O)c1OC(C)=O,inactive,inactive,inactive,inactive,inactive,inactive,inactive,inactive,inactive,inactive
CCCCCCCCCCCCCCCCCC(=O)OCC(C)O (stereo not given),inactive,inactive,inactive,inactive,inactive,inactive,inactive,inactive,inactive,inactive
CCOC(C)OCC,inactive,inactive,inactive,inactive,inactive,inactive,inactive,inactive,inactive,inactive
CCCCCCCCCC(=O)NO,inactive,inactive,inactive,inactive,inactive,inactive,inactive,inactive,inactive,inactive
NCCN,inactive,inactive,inactive,inactive,inactive,inactive,inactive,inactive,inactive,inactive
CC(/C=C/C=C(\C)C(=O)O[C@@H]1O[C@H](CO[C@@H]2O[C@H](CO)[C@@H](O)[C@H](O)[C@H]2O)[C@@H](O)[C@H](O)[C@H]1O)=C\C=C\C=C(C)\C=C\C=C(/C)C(=O)O[C@@H]1O[C@H](CO[C@@H]2O[C@H](CO)[C@@H](O)[C@H](O)[C@H]2O)[C@@H](O)[C@H](O)[C@H]1O,inactive,inactive,inactive,inactive,inactive,inactive,inactive,inactive,inactive,inactive
COC1=C(OC)C(=O)C(C/C=C(\C)CC/C=C(\C)CC/C=C(\C)CC/C=C(\C)CC/C=C(\C)CC/C=C(\C)CC/C=C(\C)CC/C=C(\C)CC/C=C(\C)CCC=C(C)C)=C(C)C1=O,inactive,inactive,inactive,inactive,inactive,inactive,inactive,inactive,inactive,inactive
CNC(=O)c1c(I)c(C(=O)NCC(=O)Nc2c(I)c(C(=O)O)c(I)c(C(=O)NCCO)c2I)c(I)c(N(C)C(C)=O)c1I,inactive,inactive,inactive,inactive,inactive,inactive,inactive,inactive,inactive,inactive
C[Se]CC[C@H](N)C(=O)O,inactive,inactive,inactive,inactive,inactive,inactive,inactive,inactive,inactive,inactive
CN(CCO)CC(O)Cn1cnc2c1c(=O)n(C)c(=O)n2C (stereo not given) (tested in a mixture with another compound),inactive,inactive,inactive,inactive,inactive,inactive,inactive,inactive,inactive,inactive
CCC(C)[C@@H](N)C(=O)O (stereo not given in full),inactive,inactive,inactive,inactive,inactive,inactive,inactive,inactive,inactive,inactive
O=P(O)(O)OP(=O)(O)OP(=O)(O)O,inactive,inactive,inactive,inactive,inactive,inactive,inactive,inactive,inactive,inactive
FC(F)(F)C(F)(F)C(F)(F)C(F)(F)C(F)(F)C(F)(F)F,inactive,inactive,inactive,inactive,inactive,inactive,inactive,inactive,inactive,inactive
CC1=CCC2CC1C2(C)C (stereo not given),inactive,inactive,inactive,inactive,inactive,inactive,inactive,inactive,inactive,inactive
CC(CC=O)CCCC(C)(C)O (stereo not given),inactive,inactive,inactive,inactive,inactive,inactive,inactive,inactive,inactive,inactive
CO,inactive,inactive,inactive,inactive,inactive,inactive,inactive,inactive,inactive,inactive
CC/C(=C(/CC)c1ccc(OP(=O)(O)O)cc1)c1ccc(OP(=O)(O)O)cc1,inactive,inactive,inactive,inactive,inactive,inactive,inactive,inactive,inactive,inactive
CCCCCCCCCCCC(=O)OCC(O)CO (stereo not given),inactive,inactive,inactive,inactive,inactive,inactive,inactive,inactive,inactive,inactive
CC1CCCCN1CCCOC(=O)c1ccccc1 (stereo not given),inactive,inactive,inactive,inactive,inactive,inactive,inactive,inactive,inactive,inactive
COc1ccc(/C=C/C(=O)O)cc1,inactive,inactive,inactive,inactive,inactive,inactive,inactive,inactive,inactive,inactive
